We go through 24 compounds from paper PMC4336329 (PLoS ONE, 2015).

SMILES strings stand for the structures. Among all 310,000 compounds or so, about 14,000 (4.5%) showed an effect of 50% or more. Effects have a minus sign here. The sample holds strong results, similar compounds and a random draw of the others, so the mix is not that of the screen.
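Further: peak tail current of the secondary pulse compared with the same well before compound.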

For this assay, the target named is human ether-à-go-go-related gene (hERG) potassium channel (human, UniProt Q12809). Nature of the assay: primary screen, population patch clamp on CHO cells stably expressing hERG; higher = less effect of the substance.
Sequence of human ether-à-go-go-related gene (hERG) potassium channel (Q12809 whole entry, looked up): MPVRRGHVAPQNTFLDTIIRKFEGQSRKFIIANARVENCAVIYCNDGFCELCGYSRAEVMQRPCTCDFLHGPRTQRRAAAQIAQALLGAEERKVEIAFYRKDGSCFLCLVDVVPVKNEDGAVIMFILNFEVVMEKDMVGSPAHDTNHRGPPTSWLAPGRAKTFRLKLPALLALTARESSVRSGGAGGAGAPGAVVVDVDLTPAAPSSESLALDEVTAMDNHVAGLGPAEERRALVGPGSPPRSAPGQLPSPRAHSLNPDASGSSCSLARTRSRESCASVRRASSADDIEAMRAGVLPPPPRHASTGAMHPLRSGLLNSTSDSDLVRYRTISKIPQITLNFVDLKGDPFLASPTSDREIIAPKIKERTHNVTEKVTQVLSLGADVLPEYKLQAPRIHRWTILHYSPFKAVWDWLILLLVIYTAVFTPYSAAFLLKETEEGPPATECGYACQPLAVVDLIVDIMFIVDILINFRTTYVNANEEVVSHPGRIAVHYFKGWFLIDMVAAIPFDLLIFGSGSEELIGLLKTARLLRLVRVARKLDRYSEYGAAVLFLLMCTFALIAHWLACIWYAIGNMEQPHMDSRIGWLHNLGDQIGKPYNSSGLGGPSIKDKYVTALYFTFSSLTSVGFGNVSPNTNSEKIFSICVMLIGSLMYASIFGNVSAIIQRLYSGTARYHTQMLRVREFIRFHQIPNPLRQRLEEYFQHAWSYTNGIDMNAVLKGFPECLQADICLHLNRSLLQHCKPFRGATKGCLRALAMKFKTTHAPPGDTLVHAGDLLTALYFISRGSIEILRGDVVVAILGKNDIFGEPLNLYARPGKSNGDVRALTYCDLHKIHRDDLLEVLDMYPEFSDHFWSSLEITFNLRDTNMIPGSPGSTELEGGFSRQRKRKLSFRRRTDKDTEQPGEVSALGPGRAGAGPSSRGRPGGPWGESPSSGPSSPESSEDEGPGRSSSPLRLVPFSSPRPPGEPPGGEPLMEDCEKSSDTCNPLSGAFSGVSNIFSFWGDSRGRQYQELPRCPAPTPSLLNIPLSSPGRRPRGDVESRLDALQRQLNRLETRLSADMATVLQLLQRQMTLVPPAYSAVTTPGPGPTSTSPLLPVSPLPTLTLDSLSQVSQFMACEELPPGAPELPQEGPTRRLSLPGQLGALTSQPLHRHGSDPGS
`Cc1ccc(-c2c3c(=O)n(C)c(=O)n(C)c3cn2N2CCOCC2)cc1`: the “hERG current change (%, negative = inhibition) at 10uM” value is given as -40%. With `CCCCOc1ccc(C2C(C(=O)c3cccs3)=C(O)C(=O)N2CCN2CCOCC2)cc1` (stereo not drawn) the figure was 21.8%; with `CCn1cc(C(=O)NCc2ccc(OC)cc2)c(=O)c2ccc(C)nc21`, 22.1%.

On to `O=C(Nc1ccnn1C1CCN(CCCc2ccccc2)CC1)c1ccccc1Cl`, for which the “hERG current change (%, negative = inhibition) at 10uM” value was -82.2%. Consider `CC(OC(=O)Cc1n[nH]c(=O)c2ccccc12)C(=O)Nc1ccc(F)cc1Cl` (stereo not drawn), for which the “hERG current change (%, negative = inhibition) at 10uM” value is recorded as 2.32%.

For `CCN(CC)S(=O)(=O)c1ccc(NC(=O)CSc2ncnc3ccccc23)cc1`, the “hERG current change (%, negative = inhibition) at 10uM” value came out at -8.71%. The value for `COc1ccc(C2=NN(C(=O)CCC(=O)O)C(c3ccc([N+](=O)[O-])cc3)C2)cc1` (stereo not drawn) was 10.2%; that for `CCOC(=O)N1CCN(S(=O)(=O)c2ccc3c(c2)oc(=O)n3C)CC1` was -0.295%. Consider `COc1ccc(N2CCN(Cc3cc(=O)oc4cc(-c5ccccc5)c(O)cc34)CC2)cc1`, for which the “hERG current change (%, negative = inhibition) at 10uM” value was found to be -0.18%.

With `Fc1cccc(NC(=S)Nc2ccc(Br)cc2)c1`, the “hERG current change (%, negative = inhibition) at 10uM” value is 10.3%. With `CCCN(CC(=O)Nc1ccccc1C)C(=O)c1ccc(C)c(S(=O)(=O)N2CCCCC2)c1` the figure was -11.3%; with `Oc1ccc(CNCC2COc3ccccc3O2)cc1` (stereo not drawn), 4.89%; with `C=CCn1cc(C(=O)NCCOC)c(=O)c2cc(S(=O)(=O)N3CCCCCC3)ccc21`, -65.8%. For the compound `CCN1CCCC1CNc1ncnc2c1[nH]c1ccc(F)cc12` (stereo not drawn), the “hERG current change (%, negative = inhibition) at 10uM” value is -76.6%.

As to `O=[N+]([O-])c1ccc(CN2CCC(Cc3ccccc3)CC2)cc1`, the “hERG current change (%, negative = inhibition) at 10uM” value is reported as -55.1%. In the case of `CCCCCN=Cc1c(C)[nH]n(-c2nc3ccccc3s2)c1=O`, the “hERG current change (%, negative = inhibition) at 10uM” value was -65.5%. Turning to `COC(=O)c1ccccc1NC(=O)c1cc2n(n1)C(C(F)F)CC(C(F)F)N2` (stereo not drawn), the “hERG current change (%, negative = inhibition) at 10uM” value is recorded as 14%. The value for `COc1cc2c(cc1OC)C(C(=O)N1CCN(c3ccccn3)CC1)C(c1cccs1)N(C)C2=O` (stereo not drawn) was -38%; that for `CCOCCCN(C(=O)Cn1nnc(-c2ccc(OC)c(OC)c2)n1)C(C(=O)NCC1CCCO1)c1ccc(F)cc1` (stereo not drawn) was -12.8%; that for `CC(C)C(C(=O)NC1CCCCC1)N(CC1CCCO1)C(=O)CNS(=O)(=O)c1ccc(F)cc1` (stereo not drawn) was -7.17%.

As to `COc1cc(OC)cc(C(=O)N[C@H](C(=O)Nc2cccc(S(=O)(=O)N3CCCC3)c2)C(C)C)c1`, the “hERG current change (%, negative = inhibition) at 10uM” value is on record as 2.47%.

Take `COCCNC(=O)c1ccc(CS(=O)(=O)c2c(Cl)cccc2Cl)o1`: the “hERG current change (%, negative = inhibition) at 10uM” value was determined as 0.994%. For `CCOC(=O)N1CCC(Nc2c(N3CCN(c4cc(Cl)ccc4C)CC3)c(=O)c2=O)CC1`, the “hERG current change (%, negative = inhibition) at 10uM” value was -80.4%. `COC(=O)C1=C(c2ccc(F)cc2OCc2ccccc2)C[C@@H]2CC[C@H]1N2C(=O)NC(C)C`: the “hERG current change (%, negative = inhibition) at 10uM” value amounted to -35.3%.
